# Laboratory results: the supplement of paper PMC7801607
# Test system: Plasmodium berghei ANKA liver stage in HepG2-A16-CD81
# Test: % inhibition of liver stage parasite viability (luciferase); higher = more inhibition
# Details: 5 µM; 48 h
# Protocol: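 Single-concentration screen of the MMV Pandemic Response Box. P. falciparum NF54 asexual blood stages: pLDH assay, 72 h at 37 °C, 2 and 20 µM, n=2. Stage IV/V gametocytes (NF54): luciferase reporter (NF54-Pfs16-GFP-Luc, 48 h), ATP bioluminescence (24 h) and PrestoBlue (48 h) at 1 and 5 µM, n=1. P. berghei liver stage (luciferase in HepG2-A16-CD81, 48 h post infection) at 5 µM, n=4. All normalised to DMSO and kill controls as % inhibition.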
row,SMILES,% inhibition of liver stage parasite viability [%]
1,COc1ccc(C)cc1NC(=O)c1ccc(S(=O)(=O)N2CCCCC2)cc1,30
2,COC(=O)Nc1nc2cc(S(=O)c3ccccc3)ccc2[nH]1 (stereo not given),9.84
3,COc1ccc(NC(=O)CC2Sc3ncnn3C2=O)cc1 (stereo not given),34.5
4,NC(=O)c1[nH]c2ccc(S(N)(=O)=O)cc2c1-c1ccccc1,21.9
5,OCCCCn1cnc2c(O)nc(NCc3ccc(Cl)c(Cl)c3)nc21,7.89
6,Nc1nc(-c2ccccc2)nc2[nH]nc(Nc3ccc(C(F)(F)F)cc3)c12,53.1
7,Cc1ccc(NC(=O)c2ccc(CN3CCN(C)CC3)cc2)cc1Nc1nccc(-c2cccnc2)n1,8.45
8,Cc1ccn2c(C(=O)NCc3ccccc3)c(C)nc2c1,20.4
9,Clc1cc(Cl)c2c(c1)CCc1ccccc1C2n1ccnc1 (stereo not given),53.2
10,O=C(N[C@H](CCS)C(=O)N[C@H](Cc1ccccc1)C(=O)O)c1cc2ccccc2[nH]1,5.97
11,CC(Oc1ccc(Cl)cc1Cl)C(=O)NCc1ccc2c(c1)OCO2 (stereo not given),7.01
12,O=C(c1ccccc1)N1CCN(c2ccccc2NC(=O)C(Cl)(Cl)Cl)CC1,28.1
13,CCCCc1ccc(-c2cc(C(=O)O)cc(-c3ccc(Cl)cc3)n2)cc1,40
14,O=C(Nc1[nH]c(=O)ncc1F)c1ccccc1,24.1
15,O=C(NNC(=S)Nc1ccc(Cl)cc1)c1ccncc1,5.18
16,C[C@H]1CC[C@@]2(O)C(C)(C)[C@@H]3CC[C@@]2(C)[C@H]1C3,29.2
17,Cc1ccc(NC(=O)c2cc(Cl)ccc2O)cc1,78.5
18,O=c1oc2ccc(Br)cc2cc1CSc1ncc[nH]1,-13.1
19,CC(=O)N1CCN(c2ccc(OCC3COC(Cn4ccnc4)(c4ccc(Cl)cc4Cl)O3)cc2)CC1 (stereo not given),16.4
20,O=c1cc(OCc2ccccc2)ccn1Cc1ccccc1,20.3

row,SMILES,% inhibition of liver stage parasite viability [%]
1,NC[C@H]1O[C@H](O[C@H]2[C@H](O)[C@@H](O[C@H]3O[C@H](CO)[C@@H](O)[C@H](N)[C@H]3O)[C@H](N)C[C@@H]2N)[C@H](N)C[C@@H]1O,36.3
2,Cc1cc(C)n(O)c(=O)c1,15.5
3,O=C1NC(=S)N/C1=C\c1cc(Br)cc(Br)c1O,-2.17
4,O=C(O)/C=C/C=C/c1cccc(Oc2cc(Cl)cc(Cl)c2)c1,28.9
5,O=C(Nc1ccccc1)N(Cc1cc(Br)ccc1O)c1ccc(F)cc1,17.9
6,CC(C)(C)c1ccc(OCCn2nc(C(=O)O)c3ccccc3c2=O)cc1,3.4
7,OB1OCc2c1ccc(Cl)c2F,7.88
8,CN(C)CCCNC(=O)c1ccc(-c2cc(O)c3ncccc3c2)cc1,24.5
9,CC(C)(C)c1cc(C(=O)/C(C#N)=N/Nc2cccc(Cl)c2)no1,51.5
10,CCC(C)n1ncn(-c2ccc(N3CCN(c4ccc(OCC5COC(Cn6cncn6)(c6ccc(Cl)cc6Cl)O5)cc4)CC3)cc2)c1=O (stereo not given),46.4
11,CC1(C)C[C@H]1C(=O)N/C(=C\CCCCSC[C@@H](N)C(=O)O)C(=O)O,12.4
12,C=CCc1cc(Cc2cnc(N)nc2N)cc(OC)c1O,68.4
13,COc1cc(NS(=O)(=O)c2ccc(C)cc2)c2ncccc2c1,48.9
14,O=[N+]([O-])/C(Br)=C/c1ccc(Br)o1,15.9
15,COc1ccc(NS(=O)(=O)c2ccc(Cl)s2)cn1,-1.42
16,O=[N+]([O-])c1ccc2c(CCc3c[nH]c4ccccc34)c[nH]c2c1,-60.7
17,Cc1ccc(S(=O)(=O)Nc2cccc3cccnc23)cc1,27.6
18,O[C@@](Cn1cnnn1)(c1ccc(F)cc1F)C(F)(F)c1ccc(-c2ccc(OCC(F)(F)F)cc2)cn1,40
19,O=C(/C=C/n1cnc(-c2cc(C(F)(F)F)cc(C(F)(F)F)c2)n1)NNc1cnccn1,11.6
20,COc1cc(Cc2cc(N)nc(N)n2)cc(OC)c1OC,81.6
